Bioassay records deposited in PubChem by National Center for Advancing Translational Sciences (NCATS).
Rows were chosen to be rich in hits. Some 2.8% of all compounds tested hit in one or more screens of this group.
PTHR1 ag: activates the human parathyroid hormone receptor PTHR1 | HEK293 GP2 PTHR1 cells, GloSensor cAMP luminescence, 1 h | Potency, µM (doses to about 115 µM), for inactives: top-dose activation, most hits filed as activators | 410,000 tested, 0.075% active | AID 743266; also: potency is read from the fitted curve at half-maximal effect; nearly all actives have a fitted effect of over 55% in size
Target sequence (Q03431 whole entry, looked up): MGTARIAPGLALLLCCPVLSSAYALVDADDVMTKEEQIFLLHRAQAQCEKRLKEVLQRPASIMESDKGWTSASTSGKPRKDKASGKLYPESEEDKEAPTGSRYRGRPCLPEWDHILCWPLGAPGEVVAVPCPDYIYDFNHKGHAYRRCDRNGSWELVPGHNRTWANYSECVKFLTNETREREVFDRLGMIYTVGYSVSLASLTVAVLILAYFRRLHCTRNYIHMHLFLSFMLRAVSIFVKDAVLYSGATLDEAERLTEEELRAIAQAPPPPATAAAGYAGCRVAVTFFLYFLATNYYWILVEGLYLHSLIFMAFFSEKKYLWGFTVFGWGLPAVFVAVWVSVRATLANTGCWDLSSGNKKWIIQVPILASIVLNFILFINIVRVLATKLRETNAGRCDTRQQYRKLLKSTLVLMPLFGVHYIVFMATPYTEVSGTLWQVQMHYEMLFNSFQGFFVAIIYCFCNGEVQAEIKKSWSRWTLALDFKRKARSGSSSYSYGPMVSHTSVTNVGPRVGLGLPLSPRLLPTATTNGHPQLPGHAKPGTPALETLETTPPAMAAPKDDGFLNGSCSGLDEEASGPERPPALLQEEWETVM
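HEK-293-derived GP2 cells expressing PTHR1 and a GloSensor cAMP reporter, 3,000/well, plated overnight, given luciferin plus IBMX (each 0.5 mM as added) for 1 h at 37 °C, then compound for 1 h at 37 °C. Luminescence was read after 15 min at room temperature.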
D3 antag: D3 dopamine receptor (human) antagonism; D3R cells, DiscoveRx beta-arrestin luminescence, antagonist mode; hits give low values; 360,000 tested, 2.5% active; P35462; max response, negative = inhibition, %; in the data active = max response below about -50%; inconclusive = no clear call, values can overlap the other calls; also: % is scaled to controls: 0 for no effect and ±100 for the full control effect
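Cells expressing the human receptor were seeded at 1500 cells/well, incubated overnight at 37 degrees C in 5% CO2, then exposed to library compounds with dopamine controls for 90 minutes at 37 degrees C before luminescent detection.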
a7 integrin act: activates integrin-mediated alleviation for muscular dystrophy | alpha7betagal myoblasts, beta-gal FDG fluorescence, 48 h | Potency, µM (titrated, usually from 38.3 µM), for the others: top-dose activation, most hits filed as activators | 350,000 tested, 0.064% active;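 also: potency is read from the fitted curve at half-maximal effect; 100% = response of the positive control SU9516; nearly all actives have a fitted effect of over 60% in size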
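Alpha7betagal+/- myoblasts (passage 13) were plated 16-24 hr, then exposed to compounds (1:260 dilution of DMSO stock) for 48 hours at 37C. After MPER lysis, β-galactosidase reporter activity was read as FDG fluorescence (ex 480/em 540) after 30 minutes.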
DRD3 agonist: activates the human D3 dopamine receptor. P35462. D3R DiscoveRx beta-arrestin cells, luminescence, 90 min. max activation, %. 410,000 tested, 0.58% active; in the data active = max activation above about 30%; also: 0% is about no effect
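Agonist mode: compounds and dopamine controls were applied to plated cells for 90 min at 37 degrees C after an overnight attachment at 1500 cells/well. Luminescent read-out followed 30 - 60 minutes at room temperature with DiscoveRx detection reagent.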
CBFb-RUNX1 inh: inhibitors of human CBF-beta and RUNX1 interaction | Potency, µM (doses to about 59.8 µM), for the others: top-dose activity, negative = inhibition, hits mostly inhibitors | AlphaScreen CBFb-His/RUNX1-biotin binding, biochemical | Q01196+Q13951 | AID 1477 | 230,000 tested, under 10 active; also: % of control where 0% means no effect
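CBF-beta (His) and RUNX1 (biotin), 30 nM each; 20 min preassociation; + compound, 15 min; + beads 50 ng each (Ni, streptavidin), 90 min; RT; AlphaScreen read.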
MBNL1 CUG block: blocks human MBNL1 binding to CUG repeat RNA; TR-FRET MBNL1-His/biotin-(CUG)12 binding, 665/545 ratio; Potency, µM (highest dose often 57.5 µM), for the others: top-dose activity change, negative = inhibition, usual class: inhibitors; 280,000 tested, 0.036% active; AID 2675; active = well fitted inhibition curve with a large enough effect in the signal ratio, with a control signal flat, not every such curve was filed as active; inconclusive = small, poorly fitted or top-dose-only effect, or effect the other way, or a change in a side signal; inactive = no such curve, though single readings can be large or run the other way; the % refers to the signal ratio; also: potency is read from the fitted curve at half-maximal effect; % is scaled to controls: 0 for no effect and ±100 for the full control effect
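MBNL1-His + Biotin-(CUG)12, cpd titration 92 nM–58 uM; Tb anti-His Ab 0.055 ng/ul, SA-XL665 5 nM (final); 60 min RT; ratiometric 665/545 nm, Ex 340 nm; normalized to buffer and full-complex controls.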
Active calls of the source: *; i = inactive; u = inconclusive; x = not tested or not shown; ! = not confirmed by another sample; [ ] = another dose, or the depositor's remark. Unless noted, calls follow the shape of the dose curve; as a rule, active = well fitted curve in the direction sought with a large enough effect; inconclusive = small, poorly fitted or top-dose-only effect, or another doubt; inactive = no such curve, though single readings can be large; an effect the other way counts as inactive or inconclusive.

SMILES	PTHR1 ag	D3 antag	a7 integrin act	DRD3 agonist	CBFb-RUNX1 inh	MBNL1 CUG block
CC(=O)c1ccccc1OCC(O)CN1CCN(c2ccccn2)CC1 (stereo not drawn)	i	-11.6	16.0%	14.9	x	-20.0%
CCCCN(C(=O)CSc1nnc2ccccn12)c1c(N)n(Cc2ccccc2)c(=O)[nH]c1=O	i	-20.4	38.9%	-4.1	8.1%	-9.5%
COc1ccc(N2CCN(c3ncnc4scc(-c5ccc(C)cc5)c34)CC2)cc1	i	16.1	-47.5%	2.8	x	-0.6%
Cc1ccc(Cl)cc1N1CCN(C(=O)CSc2nnc3n2C(C)(C)Cc2ccccc2-3)CC1	-32.1%	u	-30.2%	45.3*	-7.2%	u
Cc1noc(C)c1C(=O)N1CCCC(C(=O)c2ccc(Cl)cc2)C1 (stereo not drawn)	i	-11.8	4.9%	-11.0	12.2%	2.1%
CCCCCCCCCCCCCCCC(=O)OCCC1CCN(CCCN2c3ccccc3Sc3ccc(S(=O)(=O)N(C)C)cc32)CC1	x	x	x	-22.8	x	x
COc1ccccc1N1CCN(CC(O)COc2ccc3c(c2)OCO3)CC1 (stereo not drawn)	i	-103.3*	-3.8%	-13.5	u	x
CC(C)(C)OC(=O)N1CCC[C@H]1C(=O)N1CCC[C@H]1C(=O)NCc1ccncc1	-22.7%	2.5	x	-3.1	x	x
CCOc1ccccc1CNS(=O)(=O)c1ccc2[nH]c(=O)ccc2c1	i	x	x	5.8	x	x
COc1ccc(C)cc1NC(=O)c1ccccc1NS(=O)(=O)c1ccc(Cl)s1	-48.6%	1.2	-17.7%	-4.2	1.3%	5.5%
C#CCOCCOCCOCCNc1nc(N2CCN(C(=O)[C@H]([C@@H](C)CC)n3cc(CCCN=C(N)N)nn3)CC2)nc(N2CCN(C(=O)[C@H](CCCCN)n3cc(CCC(=O)O)nn3)CC2)n1	0.4%	16.8	16.8%	47.7*	8.1%[2.36 µM]	-8.0%
OCCN1CCN(c2cc(C(F)(F)F)nc3c(F)cccc23)CC1	i	6.2	-2.7%	-3.1	7.0%	u
CC(=O)N1CCN(CC(=O)Nc2ccc(C)c(S(=O)(=O)N(C)C)c2)CC1	i	-18.5	-22.2%	-4.6	13.8%	-1.6%
COc1ccc(-n2c(SC(C)C(=O)Nc3ncc(Cl)cc3Cl)nc3ccccc32)cc1 (stereo not drawn)	-3.5%	17.3	7.8%	35.8*	-14.6%	5.8%
O=C(NCc1cccnc1)c1cc(C2CCCN(S(=O)(=O)c3cccs3)C2)on1 (stereo not drawn)	-5.7%	14.3	x	15.9	x	x
O=C(NC1CCN(Cc2ccc(Cl)cc2Cl)CC1)c1ccccc1	-14.8%	-78.0*	4.1%	-19.3	x	-8.1%
O=C(N/C(=C/c1ccc(Br)cc1)C(=O)N1CCCC1)c1ccccc1F	i	9.7	6.7%	0.1	1.7%	-0.7%
CCC(=O)Nc1ccc(NC(=O)CSc2nnnn2Cc2ccccc2)cc1C	i	3.6	29.7%	0.1	x	-2.6%
CCS(=O)(=O)N1CCC(C(=O)NCc2cccnc2)CC1	i	4.7	10.0%	2.7	3.0%	-0.2%
Cc1cc(NC(=O)C2CC=CCC2C(=O)O)no1 (stereo not drawn)	-2.6%	-53.9*	8.2%	2.2	-15.2%	5.8%
Cc1ccc(NC(=O)c2nc(S(=O)(=O)Cc3ccccc3)ncc2Cl)cc1	-23.9%	-86.4*	-75.2%	-31.0	x	u
COc1cccc(CNc2ccc3[nH]c(=O)[nH]c3c2)c1OCc1ccc(F)cc1	-35.1%	-53.5*	7.1%	-12.4	x	4.4%
CC1Cc2ccccc2N1C(=O)CN1CCc2ccccc2C1 (stereo not drawn)	-23.7%[57.5 µM]	-4.5	-16.2%	-17.4	-1.3%	1.8%
COc1ccc(CNc2oc(/C=C/c3cccc(OC)c3)nc2C#N)cc1	i	x	x	-9.9	x	x
CN(C)CCCC(=O)c1ccc2c(c1)OCO2	i	0.0	28.2%	-17.2	2.3%	5.9%
SMILES	PTHR1 ag	D3 antag	a7 integrin act	DRD3 agonist	CBFb-RUNX1 inh	MBNL1 CUG block
O=[N+]([O-])c1cc(Cc2ccccc2)cc(C=Nc2ccc(N3CCOCC3)cc2)c1O	-19.6%	-66.6*	-12.6%	-5.0	u	7.0%
COc1ccc(NC(=S)N(CCCN2CCCC2)Cc2cccs2)cc1	i	-64.2*	10.5%	-26.8	0.9%	-20.3%
O=C1NC[C@@H](CCCCN2C[C@H](Cc3ccc(O)cc3)N(CCC3CCCCC3)C(=O)C2=O)N(CC2CCCCC2)C1=O	u	-62.9*	x	-16.4	x	x
COc1cccc(-c2cc(C(=O)Nc3ccn(Cc4ccc(C)cc4)n3)no2)c1	-38.9%	4.7	18.4%	34.6*!	-1.3%	-0.4%
O=C(NC1CCN(CCc2c[nH]c3ccccc23)CC1)c1ccccc1	-30.0%	-102.5*	-43.7%	-20.4	2.2%	-5.2%
Cc1ccc(C)c(S(=O)(=O)/N=C2\C=C(NS(=O)(=O)c3ccccc3)C(=O)c3ccccc32)c1	-24.1%	u	10.1%	-5.4	x	u
COc1ccc(CN2CCC(C(N)=O)CC2)cc1OCc1ccccc1	-13.6%	-4.1	-10.9%	-10.1	x	-0.1%
CC(C)(C)c1nc(CN2CCOCC2)cc(CN2CCOCC2)c1O	-28.3%	-70.0*	-25.6%	-2.6	-4.5%	-0.2%
O=C1c2ccccc2C(=O)N1CCc1c(-c2ccccc2)[nH]c2ccccc12	-60.7%	138.7	20.2%	32.9*	x	x
FC(F)(F)Oc1ccccc1C(c1nnnn1Cc1ccccc1)N1CCN(C/C=C/c2ccccc2)CC1 (stereo not drawn)	3.5%	-65.6*	x	-20.4	x	x
O=C(Nc1ccccc1C(=O)O)c1cc(S(=O)(=O)N2CCCCC2)c(Cl)cc1Cl	-28.8%	108.9	-5.6%	31.4*	x	-3.2%
O=C(CN1C(=O)C2CCCCN2c2ccc(C(=O)N3CCCC3)cc21)NCc1ccc(F)cc1 (stereo not drawn)	-1.7%	x	x	3.5	x	x
Cc1nn(C(C)C(=O)NCCCc2ccccc2)c(=O)c2nn(-c3ccccc3)c(C)c12 (stereo not drawn)	-50.5%	-0.9	-16.3%	5.9	x	-0.4%
CC(=O)NC(CC(=O)OCC(=O)N1CCc2ccccc21)c1ccccc1 (stereo not drawn)	i	21.8	4.7%	-1.7	x	0.6%
Cc1cccc(OCCCOc2cccc3cccnc23)c1C	-19.8%	-54.0*	-30.4%	4.9	-15.0%	-16.6%
CC(C)(C)[C@@H]1C=C(C(=O)N2CCOCC2)O[C@H](OCc2ccc(CO)cc2)C1	-5.8%	-24.3	1.1%	-16.1	-3.0%	0.3%
CCc1nc2c(OCc3ccc(F)cc3)cccn2c1N(C)C(=O)c1ccco1	-23.3%	-10.5	x	-16.1	x	x
CNc1ccc(C=C2C=Cc3ccccc32)cc1	-36.4%	-25.2	-20.8%	-1.1	x	x
O=C(Nc1ccc2c(c1)OCO2)c1cc(-c2ccccc2Cl)on1	-6.7%	-16.9	-5.9%	-3.7	x	-3.8%
COc1ccc(-c2cc(C(=O)Nc3c(C)nn(Cc4ccc(C)cc4)c3C)no2)cc1OC	-24.5%	x	x	6.6	x	x
O=C(NCc1ccco1)c1ccc2c(=O)n(CCC3=CCCCC3)c(=O)[nH]c2c1	i	37.2	-23.3%	-2.3	5.1%	12.4%
Cc1cccc(C)c1NC(=O)c1cnccn1	i	-20.6	0.0%	-1.0	x	2.4%
CCSc1nnc(NC(=O)c2ccccn2)s1	i	-83.8*	-16.0%	-1.9	-9.1%	-4.5%
